# Measured values taken from the supplement of paper PMC7156485.
# ± gives the standard deviation of the averaged measurements.
# Test system: HCC1569
# Assay: cell number relative to DMSO (% of DMSO); higher = more cells (less growth inhibition / toxicity)
# Conditions: concentration: 10 µM; 24 h
# Summary of the method: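 After 24 h at 37 °C with compounds at 10 µM, in triplicate, HCC1569 and TDF cells were fixed with 3.7% formaldehyde. Immunostaining used a rabbit anti-H1.0 antibody and an AlexaFluor 647 secondary, with DAPI, and six fields per well were imaged at ×10. H1.0 nuclear intensity or cell number is presented as percent of the plate control, from the median of replicates, with HCC1569 values smoothed for positional effects.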
# 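Note: TDF denotes transformed human dermal fibroblasts of mesenchymal origin.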
row,Structure (SMILES),cell number
1,CN(C)[C@@H]1CCc2[nH]c3ccc(NC(=O)c4ccc(F)cc4)cc3c2C1.Cl,99.2
2,Cc1cc(C(C)(C)C)c(O)c(C(C)(C)C)c1,99.4
3,Cl.c1ccc(-n2c(C3=NCCN3)cc3ccccc32)cc1,98.8
4,Cl.N=c1ccn2c(n1)OC1C(O)C(CO)OC12 (stereo unspecified) [Ancitabine hydrochloride],73.5
5,CC(N)C1CCC(C(=O)Nc2ccncc2)CC1.Cl.Cl (stereo unspecified),110
6,O=C(Nc1cccc(Cl)c1)Nc1ncc(CCNc2ncnc3ccsc23)s1,66.1
7,NC(=O)c1ccc(N(C(N)=O)c2c(F)cccc2F)nc1-c1ccc(F)cc1F,105
8,CC(C)N=c1cc2n(-c3ccc(Cl)cc3)c3ccccc3nc-2cc1Nc1ccc(Cl)cc1,89.6
9,CNc1nccc(-c2cccnc2Oc2cc(C(=O)Nc3cccc(C(F)(F)F)c3)ccc2C)n1,82.3
10,Cl.Cl.OCCN1CCN(CCCN2c3ccccc3C=Cc3ccccc32)CC1,102
11,O=C(NCCO)c1cccc(-c2cc(Nc3ccc(OC(F)(F)F)cc3)ncn2)c1,91.1
12,CCCCNc1ncc(C(=O)NCc2ccc(-n3ccnc3)cc2)c(NC2CCC(O)CC2)n1 (stereo unspecified),65.8
13,CCN(CC)CCNC(=O)c1c(C)[nH]c(C=C2C(=O)Nc3ccc(F)cc32)c1C [Sunitinib],92.1
14,CNc1cc(NS(=O)(=O)c2ccc(N)cc2)nc(NC)n1.Cl.Cl [Ro 04-6790 dihydrochoride],107
15,CCN1CCN(C(=O)NC(C(=O)NC2C(=O)N3C2SC(C)(C)C3C(=O)O)c2ccccc2)C(=O)C1=O (stereo unspecified) [Piperacillin],101
16,O=c1ccc2ccc(O)c(O)c2o1 [Daphnetin],106
17,Cc1cccc(-c2nn(C(=S)Nc3ccccc3)cc2-c2ccnc3ccccc23)n1,98.7
18,O=C(Nc1cc(C(F)(F)F)cc(C(F)(F)F)c1)c1cc(Cl)ccc1O,57

row,Structure (SMILES),cell number
1,CC(C)Cc1ccc(C(C)C(=O)O)cc1 (racemic),103
2,C=CCCCCCCCCC(=O)O [10-Undecenoic acid],102
3,CC1CCN(C(=O)CC#N)CC1N(C)c1ncnc2[nH]ccc12 (stereo unspecified) [Tasocitinib],110
4,O=c1c(OC2OC(C(O)CO)C(O)C2O)c(-c2ccc(O)c(O)c2)oc2cc(O)cc(O)c12 (stereo unspecified) [Isoquercitrine],103
5,Cl.NOCC(=O)O.NOCC(=O)O [O-(Carboxymethyl)hydroxylamine hemihydrochloride],107
6,"C#CCn1c(=O)c2c(ncn2C)n(C)c1=O [3,7-Dimethyl-I-propargylxanthine]",99.5
7,CCOC(=O)C1=CC2(CC)CCCN3CCc4c(n1c1ccccc41)C32 (stereo unspecified) [Vinpocetine],101 ± 3
8,CC1CCC2(C(=O)O)CCC3(C)C(=CCC4C5(C)CCC(O)C(C)(C)C5CCC43C)C2C1C (stereo unspecified) [Ursolic acid],100
9,COc1cc2c(cc1OC)CC(=O)N(CCCN(C)C[C@H]1Cc3cc(OC)c(OC)cc31)CC2.Cl,100
10,Cc1ccc(F)c(NC(=O)Nc2ccc(-c3cccc4[nH]nc(N)c34)cc2)c1,92.4
11,Cl.O=C(O)C1CCCN(CCC=C(c2ccccc2)c2ccccc2)C1 (stereo unspecified),97.9
12,Br.COc1ccccc1N1CCN(CCCCN2C(=O)c3ccccc3C2=O)CC1 [NAN-190 hydrobromide],104
13,CCC1(O)C(=O)OCc2c1cc1n(c2=O)Cc2cc3c(CN(C)C)c(O)ccc3nc2-1.Cl (stereo unspecified) [Topotecan.HCl],65.7
14,Cc1cc2c(OCC(CNC(C)(C)C)OC(=O)c3ccccc3)cccc2[nH]1 (stereo unspecified) [Bopindolol],98.1
15,COc1ccc2cc1Oc1ccc(cc1)CC1c3cc(c(OC)cc3CCN1C)Oc1c(OC)c(OC)cc3c1C(C2)N(C)CC3 (stereo unspecified) [Isotetrandrine],97.9
16,COc1ccc2cc(OCC3(C(=O)O)CN(C(=O)c4ccc(F)cc4)C3)ccc2c1,105
17,C[N+](C)(C)CC(O)CC(=O)[O-].Cl (racemic),102
18,NS(=O)(=O)c1cc2c(cc1Cl)NC(C1CC3C=CC1C3)NS2(=O)=O (stereo unspecified) [Cyclothiazide],100
